# In PubChem BioAssay AID720700 (The Scripps Research Institute Molecular Screening Center, 2013):
# Screen size: about 370,000 compounds; about 3,100 (0.84%) were called active. Many of the other results were omitted from the sample, so actives are more common in it than they were. Unmarked numbers belong to inactive results. Rule as the data show it: active = inhibition above about 9.5%; inactive = the rest.
# Target: 1-phosphatidylinositol 4,5-bisphosphate phosphodiesterase gamma-1 (Homo sapiens) (UniProt P19174)
# Test: blockers of human PLCG1 activity – biochemical, fluorescence, purified enzyme, primary screen (AID 720700)
# Settings: purified PLC-gamma1, fluorogenic substrate, at 12.2 µM, active compounds read high
# 1-phosphatidylinositol 4,5-bisphosphate phosphodiesterase gamma-1 (Homo sapiens), sequence (P19174 whole entry, looked up): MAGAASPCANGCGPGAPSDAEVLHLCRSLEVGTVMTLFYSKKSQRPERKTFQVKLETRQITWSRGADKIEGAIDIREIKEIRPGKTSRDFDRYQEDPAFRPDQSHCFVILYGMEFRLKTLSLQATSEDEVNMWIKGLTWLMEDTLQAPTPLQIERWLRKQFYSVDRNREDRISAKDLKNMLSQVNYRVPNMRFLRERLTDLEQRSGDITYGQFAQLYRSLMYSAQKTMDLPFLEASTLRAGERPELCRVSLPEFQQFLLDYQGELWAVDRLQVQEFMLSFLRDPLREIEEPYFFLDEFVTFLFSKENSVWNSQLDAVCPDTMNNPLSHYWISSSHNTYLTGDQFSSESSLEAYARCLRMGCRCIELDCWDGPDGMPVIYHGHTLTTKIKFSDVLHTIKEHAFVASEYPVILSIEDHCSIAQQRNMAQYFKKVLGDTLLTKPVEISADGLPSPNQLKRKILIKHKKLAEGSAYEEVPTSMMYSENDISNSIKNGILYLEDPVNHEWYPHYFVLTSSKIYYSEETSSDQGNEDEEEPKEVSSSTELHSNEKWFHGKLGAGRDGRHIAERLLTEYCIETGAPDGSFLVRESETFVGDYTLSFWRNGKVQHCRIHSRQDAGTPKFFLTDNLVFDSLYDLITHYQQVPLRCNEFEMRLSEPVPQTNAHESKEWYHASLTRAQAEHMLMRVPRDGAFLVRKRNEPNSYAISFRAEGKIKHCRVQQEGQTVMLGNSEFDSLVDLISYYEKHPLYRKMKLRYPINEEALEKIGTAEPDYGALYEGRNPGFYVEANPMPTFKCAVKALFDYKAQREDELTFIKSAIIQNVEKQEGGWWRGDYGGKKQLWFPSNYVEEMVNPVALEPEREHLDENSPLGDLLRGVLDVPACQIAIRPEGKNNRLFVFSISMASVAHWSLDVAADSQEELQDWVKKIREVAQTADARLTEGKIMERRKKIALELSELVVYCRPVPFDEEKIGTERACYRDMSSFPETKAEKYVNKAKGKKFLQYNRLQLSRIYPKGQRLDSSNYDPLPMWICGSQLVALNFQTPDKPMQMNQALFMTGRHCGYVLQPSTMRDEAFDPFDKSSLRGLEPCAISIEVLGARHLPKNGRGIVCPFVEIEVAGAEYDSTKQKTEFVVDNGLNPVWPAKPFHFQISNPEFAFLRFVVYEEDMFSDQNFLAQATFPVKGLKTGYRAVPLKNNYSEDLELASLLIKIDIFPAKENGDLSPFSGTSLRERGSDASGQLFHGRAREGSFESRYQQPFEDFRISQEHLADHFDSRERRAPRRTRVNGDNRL
row,Structure (SMILES),inhibition
1,COc1ccc(S(=O)(=O)N2CCC(C(=O)NCCC(=O)Nc3ccccc3OC)CC2)cc1,0.77%
2,COC(=O)C1CN(CC(C)C)CCS(=O)(=O)N1Cc1ccc(C)cc1 (stereo unspecified),2.01%
3,COC(=O)[C@H](C(C)C)N1CCc2nnn(Cc3ccc(C)cc3)c2-c2ccccc2S1(=O)=O,0.55%
4,Nc1nnc(SCC(=O)OCc2ccc(Cl)c(Cl)c2)s1,10.9% (active)
5,O=C(C[C@H]1C(=O)N(c2ccc(F)c(F)c2)C[C@@H]1Cc1ccccc1)Nc1ccccc1,17.8% (active)
6,O=C(c1c[nH]c2ccccc12)N1CCC(Oc2cccnc2)CC1,5.31%
7,CCCCN=C1N/C(=C\c2ccco2)C(=O)N1c1ccccc1,-18.1%
8,O=C(CN1CCCc2ccccc21)NCc1ccc(F)cc1,-1.61%
9,CC(C)N1CCCCC(NC(=O)c2ccc3ccccc3c2)C1=O (stereo unspecified),-1.22%
10,O=C(CN1CCC(NC(=O)NCc2ccccc2)CC1)Nc1ccc2c(c1)OCCO2,-0.43%
11,COCCNC(=O)C(c1ccc(C)cc1)N(C(=O)CCC(=O)Nc1ccccn1)c1cccc(C)c1 (stereo unspecified),5.63%
12,Clc1ccc(C2[C@H]3CN(CC4CCCCC4)[C@H](c4ccccc4)C34CC2(c2cccnc2)C4)cn1 (stereo partly specified),12.1% (active)
13,Cc1cccc(C)c1NC(=O)CN1C(=O)C(C)Oc2ccccc21 (stereo unspecified),1.55%
14,CCOc1ccc(-n2c(SCC(=O)Nc3cc(C)c(NC(=O)c4ccccc4)cc3OC)nnc2-c2cccs2)cc1,-10.9%
15,Cc1cc(C)cc(N(CC(=O)NCCSCc2ccco2)S(C)(=O)=O)c1,2.48%
16,CCCCCCN1CCS(=O)(=O)N(Cc2ccc(C(F)(F)F)cc2)C(C(=O)OC)C1 (stereo unspecified),-2.36%
17,O=C1c2ccccc2S(=O)(=O)N1CC(O)Cn1c2ccccc2c2ccccc21 (stereo unspecified),15.2% (active)
18,CCCC[C@H]1C2CC(OC(=O)NCc3ccccc3)C(C2)[C@H]2CCCCN21 (stereo partly specified),-1.64%
19,Cc1nc(-c2ccc(F)cc2)c(CC(=O)Nc2cc(S(=O)(=O)N3CCCCC3)ccc2C)s1,0.89%
20,FC(F)(F)c1cccc(Cn2ccc3ccc(-c4ccc5ccn(Cc6ccccc6)c5c4)cc32)c1,-66.4%
21,COc1ccccc1C(=O)Nc1ccc(OCC(=O)N2CCCCC2)cc1,3.96%
22,CSc1ccc(C#N)cc1NC(=O)c1ccc(Cl)cc1,-1.63%

row,Structure (SMILES),inhibition
1,C[C@@H]1ON(C)[C@H]2C[C@H]3c4[nH]c5cccc(-c6ccc7c(c6)OCO7)c5c4CCN3C[C@@H]12,-51.7%
2,COC(=O)[C@H](C(C)C)N(CCc1cn(Cc2ccccc2)nn1)S(=O)(=O)c1ccc(F)cc1Br,1.89%
3,C=CCSC(CC)(CC)C(N)=O,11.9% (active)
4,CN(C)/C=C(/C(=O)c1ccc(Cl)cc1)S(=O)(=O)c1ccccc1,11.6% (active)
5,CN(C(=O)CSc1nnc(N)s1)c1c(N)n(Cc2ccccc2)c(=O)[nH]c1=O,-0.92%
6,O=C(CSc1ncn[nH]1)Nc1ccnc2ccccc12,0.33%
7,Cc1ccc(S(=O)(=O)NC(=O)COc2ccccc2C)cc1,-1.05%
8,Cc1cc(NC(=O)CN2C(=O)NC(CCc3ccccc3)C2=O)no1 (stereo unspecified),-2.53%
9,Cc1ccc(C2CC(c3cccc(NS(C)(=O)=O)c3)=NN2S(C)(=O)=O)cc1 (stereo unspecified),2.31%
10,CC(C)(C)c1ccc(CSc2nnc(-c3cccs3)o2)cc1,0.5%
11,COCCN(C(=O)CCC(=O)Nc1nccs1)C(C(=O)NCCC(C)C)c1ccc(F)cc1 (stereo unspecified),3.17%
12,CCOC(=O)Nc1ccc(NC(=O)OCC)cc1,11.8% (active)
13,CN(C(=O)c1cccc(NC(=O)Cc2cccc(NC(=O)C3CCCN(C(=O)C4CC4)C3)c2)c1)C1CCC1 (stereo unspecified),0.32%
14,O=C(Nc1ccc(S(=O)(=O)N2CCOCC2)cc1)c1ccc2ncsc2c1,-4.28%
15,Cc1cc(NC(=O)CN2C(=O)NC(CC(C)C)C2=O)no1 (stereo unspecified),10.2% (active)
16,Cc1ccc(C(=O)N2CCCC2)c(F)c1F,2.59%
17,C=C(C)C1CC23C(=O)C4(C(=O)c5ccccc5)C[C@@]5(C)CCC(CC2C1(C)C)(C4=O)C35OC (stereo partly specified),-0.5%
18,CCOc1ccc(CCNC(=O)COC(=O)CCS(=O)(=O)c2ccc(C)cc2)cc1OCC,9.85% (active)
19,COc1ccc(C(=O)CC(=O)c2ccc(C)cc2)c(O)c1,-16%
20,O=S1(=O)c2c(NCc3ccco3)cccc2Oc2ccccc2CN1Cc1cn(Cc2cccc(C(F)(F)F)c2)nn1,-41.1%
21,O=C(CNC(=O)c1ccc(Br)o1)NCC1CCCO1 (stereo unspecified),-1.19%
22,O=C1N/C(=N\N=C\c2ccco2)SC1Cc1ccc(F)cc1 (stereo unspecified),2.17%

row,Structure (SMILES),inhibition
1,COc1ccccc1C(=O)N/C(=C/c1ccc2c(c1)OCO2)C(=O)Nc1cccc(C(=O)O)c1,-3.19%
2,CC(=O)C1=C(O)C(=O)N(c2cccnc2)C1c1ccc([N+](=O)[O-])cc1 (stereo unspecified),11.3% (active)
3,O=C(CSc1nnc(-c2cccc(Cl)c2)n1Cc1ccco1)Nc1ccc(OCc2ccccc2)cc1,2.27%
4,C=CCN(C)CC#Cc1ccccc1,1.26%
5,COc1cccc(/C=C2\CC3(OC(C)=O)CCCN2C3)c1 (stereo unspecified),-1.03%
6,O=C1Nc2ccccc2OC1CC(=O)N1CCCCCCC1 (stereo unspecified),-0.62%
7,O=C(C(c1ccccc1)c1ccccc1)N1CCN(CC(O)COc2ccccc2)CC1 (stereo unspecified),9.59% (active)
8,Cc1ccc(-n2ncc3c2CC(C)(C)CC3NC(=O)CCc2cnn(C)c2)cc1 (stereo unspecified),13.8% (active)
9,C[C@H](C(=O)N(C)c1ccccc1)[C@@H](O)c1ccc(Cl)cc1,0.47%
10,CC1(C)CC(=O)C=C(NCCCNC2CCCCC2)C1,2.3%
11,CC(CCN1CCC(C(O)(c2ccccc2)c2ccccc2)CC1)Oc1ccc([N+](=O)[O-])cc1Cl (stereo unspecified),6.49%
12,O=C(CSc1ncn[nH]1)N/N=C/c1ccc(F)cc1,9.55% (active)
13,CS(=O)(=O)N(CC(O)Cn1c2ccccc2c2ccccc21)c1cccc2ccccc12 (stereo unspecified),-10.8%
14,CC(NCc1ccco1)C(=O)N1CCCCC1 (stereo unspecified),-2.37%
15,Cc1cccc([C@@H]2[C@@H]3C(=O)N(Cc4ccccc4)C(=O)[C@@H]3[C@]3(Cc4ccc(Cl)cc4)C(=O)N(c4cccc(Cl)c4)C(=O)N23)c1,11.3% (active)
16,C=CCN1[C@H](CC(C)C)COc2cccc(N3CCCC3)c2S1(=O)=O,-4.7%
17,Cc1ccc(-n2c(SCC(=O)Nc3ccc(S(=O)(=O)Nc4nccs4)cc3)nnc2-c2ccccn2)cc1,-1.19%
18,COc1ccc2c(c1)CN1CN(CCc3ccccc3)S(=O)(=O)CC21 (stereo unspecified),-10.3%
19,COc1ccc(CC(N)c2csc(NC(=O)Nc3ccc(C(C)C)cc3)n2)cc1 (stereo unspecified),2.68%
20,CC(C)C(NC(=O)C1CCC(C(C)(C)C)CC1)C(=O)NCCCN1CCCCC1 (stereo unspecified),10.2% (active)
21,OC(CNCC1CCCO1)Cn1c2ccc(Br)cc2c2cc(Br)ccc21 (stereo unspecified),9.98% (active)
22,Cc1ccc(-n2c(SCC(=O)Nc3cccc4ccccc34)nnc2-c2ccco2)cc1,0.45%

row,Structure (SMILES),inhibition
1,CC(=O)N1CCN(CC(c2ccccc2)c2ccccc2)CC1,-0.45%
2,COc1ccc(C(=O)c2c(C)c(CCC#N)n3ccccc23)c(OC)c1,-3.69%
3,COC(=O)CC1CCc2cc(C)cc(C(CC(C)C)NC(=O)[C@H](CC(C)C)NC(=O)OCc3ccccc3)c2O1 (stereo partly specified),-1.26%
4,COCCN(C(=S)Nc1cccc(Cl)c1C)C(C)c1ccco1 (stereo unspecified),4.95%
5,O=c1c([N+](=O)[O-])cc(C(F)(F)F)cn1Cc1cccc(Cl)c1,11.6% (active)
6,O=C(CSc1ncn[nH]1)Nc1nsc(-c2ccccc2)n1,-3.65%
7,CCC(=O)Nc1ccc(S(=O)(=O)NCC2CCCO2)cc1 (stereo unspecified),3.4%
8,CSc1ccccc1NC(=O)Cc1ccc(Br)cc1,3.58%
9,COc1ccc(C(C)=O)cc1COC(=O)Cn1cnc2ccccc2c1=O,5.51%
10,C=CCN1C(=O)[C@H](CC(=O)N2CCN(C(=O)OCC)CC2)[C@@]2(C(=O)OCC)CCCC=C12,0.46%
11,CSc1nccc(NC(=O)c2ccc(C(C)(C)C)cc2)n1,7.02%
12,Cc1ccc(-c2c(C)n([O-])c3c([n+]2=O)CCC3)cc1,1.87%
13,O=C1CC[C@@]23CCCN2C(=O)CCC[C@H]3[C@H]1Cc1ccccc1,0.07%
14,Cc1cc(NS(=O)(=O)c2ccc(NC(=O)CSc3nnc(SCc4ccc(F)cc4)s3)cc2)nc(C)n1,6.25%
15,C=CCN1C(C(=O)OC)CN(Cc2cn(Cc3ccccc3)nn2)CCS1(=O)=O (stereo unspecified),2.03%
16,Cc1cc(C)c(NC(=O)CN2CCOCCOCCOCCOCC2)c(C)c1,14% (active)
17,NC(=O)C1CCN(C(=O)c2ccc3c(=O)n(Cc4cccc(Br)c4)c(=S)[nH]c3c2)CC1,4.14%
18,O=C1c2ccccc2S(=O)(=O)N1Cc1c(F)cccc1Cl,-1.51%
19,COC(=O)C[C@@H]1CC[C@@H]2[C@@H](COc3ccc(NC(=O)Nc4ccc(F)c(F)c4)cc3C(=O)N2C)O1,1.9%
20,Cc1ccc(C(=O)NC2CCN(C(=O)N3CCOCC3)CC2)cc1,4.32%
